Assay outcomes as filed in PubChem BioAssay.
PKM2 activator: qHTS Assay for Activators of Human Muscle isoform 2 Pyruvate Kinase | Pyruvate kinase PKM (Homo sapiens), P14618 | purified PKM2, Kinase-Glo ATP luminescence, activation; response scale: 0% is enzyme alone, no compound | Potency, µM (highest dose often 57.5 µM), most hits filed as activators | 260,000 compounds, 0.34% hits; note: nearly all actives have a fitted effect of over 55% in size
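Purified hPK-M2 (>95% pure) converted ADP (0.1 mM final) to ATP with 0.5 mM PEP in 50 mM imidazole pH7.2, KCl, MgCl2, Tween 20, BSA; 1 h at room temperature. ATP detected by Kinase-Glo luminescence.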
CtBP-E1A inh: qHTS Assay for Inhibitors of the CtBP/E1A Interaction. CtBP / adenovirus E1A interaction (AlphaScreen). AlphaScreen GST-E1A/His-CtBP binding, 1536-well; hits give low values. activity change, % (concentration not given with the values). 340,000 compounds, 0.49% hits; in the data active = activity change below about -65%; inconclusive = mostly about -30% to -63%
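GST-E1A and His-tagged CtBP (125 nM each as 5X stock) were preincubated with pin-transferred compound for 2 h at 37 °C in the dark, then glutathione donor and nickel acceptor beads were added for 1 h before AlphaScreen reading.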
VP16 counter: VP16 counterscreen qHTS for inhibitors of ROR gamma transcriptional activity. Drosophila S2 Gal4-VP16 UAS-luciferase, luminescence, 20 h. Potency, µM (series often up to 53.6 µM), hits mostly inhibitors. 310,000 compounds, 3.5% hits. AID 2546, 2010;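 note: Gal4-VP16 expression switched on by copper sulfate through the metallothionein promoter; nearly all actives have a fitted effect of over 50% in size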
Six1-Eya2 blk: qHTS Assay for Inhibitors of the Six1/Eya2 Interaction | activity change, % (test concentration not listed) | AlphaScreen GST-Six1/His-Eya2 binding, biochemical; hits give low values | AID 651725, 2012 | 360,000 compounds, 0.56% hits; in the data active = activity change below about -65%; inconclusive = mostly about -30% to -63%
Target sequence (O00167 whole entry, looked up): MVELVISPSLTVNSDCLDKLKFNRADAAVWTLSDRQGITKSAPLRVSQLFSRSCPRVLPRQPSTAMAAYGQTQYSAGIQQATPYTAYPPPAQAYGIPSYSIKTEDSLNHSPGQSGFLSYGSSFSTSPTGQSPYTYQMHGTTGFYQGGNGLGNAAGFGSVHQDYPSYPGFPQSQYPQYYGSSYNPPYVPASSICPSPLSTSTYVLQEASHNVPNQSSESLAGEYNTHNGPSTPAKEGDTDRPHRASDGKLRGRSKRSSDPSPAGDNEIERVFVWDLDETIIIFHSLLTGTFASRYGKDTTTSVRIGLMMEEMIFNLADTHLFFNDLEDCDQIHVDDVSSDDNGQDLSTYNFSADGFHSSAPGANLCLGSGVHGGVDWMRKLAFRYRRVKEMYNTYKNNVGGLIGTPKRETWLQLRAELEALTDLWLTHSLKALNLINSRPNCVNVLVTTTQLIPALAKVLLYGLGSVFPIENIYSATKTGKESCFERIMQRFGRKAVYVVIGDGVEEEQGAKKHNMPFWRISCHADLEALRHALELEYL
Target sequence (Q15475 whole entry, looked up): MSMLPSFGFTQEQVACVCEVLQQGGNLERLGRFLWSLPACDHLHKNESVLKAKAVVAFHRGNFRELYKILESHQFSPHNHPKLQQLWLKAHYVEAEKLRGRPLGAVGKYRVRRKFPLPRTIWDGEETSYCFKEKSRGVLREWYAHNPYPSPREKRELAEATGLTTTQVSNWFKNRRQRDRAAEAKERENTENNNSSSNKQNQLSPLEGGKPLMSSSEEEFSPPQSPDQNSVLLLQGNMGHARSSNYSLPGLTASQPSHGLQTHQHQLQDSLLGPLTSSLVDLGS
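Homogeneous AlphaScreen proximity assay pairing GST-Six1 with His-tagged Eya2 (added as 5X mix: 250 nM and 500 nM) in 50 mM Tris pH 8.0, 300 mM NaCl, 1 mM TCEP. Glutathione donor and nickel acceptor beads; 1 h, 37 °C, dark.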
RORgamma inh: qHTS for inhibitors of ROR gamma transcriptional activity; Drosophila S2 Gal4-RORgamma UAS-luciferase reporter, 20 h; Potency, µM (titrated, usually from 53.6 µM), most hits filed as inhibitors; 310,000 compounds, 5.4% hits; note: nearly all actives have a fitted effect of over 60% in size
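Using a luciferase readout, inhibitors were identified by reduced reporter activity in Drosophila cells coexpressing a copper-inducible Gal4–ROR gamma fusion and UAS-driven Photinus luciferase, incubated 20 hr after 700 uM copper sulfate.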
Hits are given with their value. Sampled rows, rich in hits. Any-hit rate of the full collection: about 5.6%. Unless noted, calls come from the whole dose curve; as a rule, active = well fitted curve in the direction sought with a large enough effect; inconclusive = small, poorly fitted or top-dose-only effect, or another doubt; inactive = no such curve, though single readings can be large; an effect the other way counts as inactive or inconclusive.

CCc1ccc(OCc2ccc(C(=O)O)o2)cc1 was read as CtBP-E1A inh inactive, VP16 counter inconclusive, Six1-Eya2 blk inactive and RORgamma inh 7.1µM.
`O=C1C2CCCN2C(c2ccc(F)cc2)N1c1nccs1` (stereo not drawn) gave PKM2 activator inactive, CtBP-E1A inh inactive, VP16 counter inactive, Six1-Eya2 blk inactive and RORgamma inh inconclusive.
`CCCC(=O)NC(c1cccs1)c1cc(Cl)c2cccnc2c1O` (stereo not drawn) gave PKM2 activator inactive, CtBP-E1A inh -71, VP16 counter 0.5µM, Six1-Eya2 blk inconclusive and RORgamma inh 0.4µM.
O=C(Nc1nccs1)c1ccc(S(=O)(=O)NCc2cccs2)cc1 was read as PKM2 activator inactive, CtBP-E1A inh inactive, VP16 counter inconclusive, Six1-Eya2 blk inactive and RORgamma inh inconclusive.
Screening S=C(Nc1cccc(Cl)c1)N(CCCN1CCCC1)Cc1cccn1Cc1ccc(Cl)cc1 returned PKM2 activator inactive, CtBP-E1A inh inactive, VP16 counter inconclusive, Six1-Eya2 blk inactive and RORgamma inh 17.8µM.
O=C(CSc1n[nH]c(-c2ccncc2)n1)Nc1ccc(F)cc1 was read as PKM2 activator inactive, CtBP-E1A inh inactive, VP16 counter inactive, Six1-Eya2 blk inactive and RORgamma inh inactive.
O=C(/C=C/c1ccco1)NC(=S)Nc1cc(-c2nc3ccccc3s2)ccc1Cl was read as PKM2 activator inactive, CtBP-E1A inh inactive, VP16 counter 1µM, Six1-Eya2 blk inactive and RORgamma inh 0.631µM.
S=C(NCc1ccccc1)NNc1ccccc1 was read as PKM2 activator inactive, CtBP-E1A inh inactive, VP16 counter 3.16µM, Six1-Eya2 blk inactive and RORgamma inh 1.41µM.
For CC(C)Cc1nnc(NC(=O)CCC(=O)NC2CC2)s1 the results were PKM2 activator inactive, VP16 counter inactive, Six1-Eya2 blk inactive and RORgamma inh inactive.
For O=C(COc1ccc(F)cc1)Nc1nnc(S(=O)(=O)N2CCCC2)s1 the results were PKM2 activator inactive, CtBP-E1A inh inactive, VP16 counter inactive, Six1-Eya2 blk inactive and RORgamma inh inactive.
`CCN(CC)c1ccc(N=Cc2cc(Br)ccc2O)cc1` gave PKM2 activator inactive, CtBP-E1A inh inactive, VP16 counter inconclusive, Six1-Eya2 blk inconclusive and RORgamma inh 17.8µM.
CCN(c1ccccc1)S(=O)(=O)c1ccc(C(=O)Nc2ncccc2O)cc1 was read as PKM2 activator inactive, CtBP-E1A inh inactive, VP16 counter inconclusive, Six1-Eya2 blk inactive and RORgamma inh 20µM.
Cc1nnc(SCc2nc3scc(-c4ccccc4)c3c(=O)[nH]2)s1 was read as PKM2 activator 28µM, CtBP-E1A inh inactive, VP16 counter inactive, Six1-Eya2 blk inactive and RORgamma inh inconclusive.
`COc1cccc(C(=O)NCCNc2nc3cc(C)cc(C)c3cc2C#N)c1` gave CtBP-E1A inh inactive and Six1-Eya2 blk inactive.
For CCN(CC)NC(=S)Nc1ccccc1 the results were PKM2 activator inactive, CtBP-E1A inh inactive, VP16 counter inconclusive, Six1-Eya2 blk inactive and RORgamma inh 3.2µM.
For CCCCC(=O)Nc1ccccc1C(=O)OCC(=O)c1ccc2c(c1)OCCO2 the results were PKM2 activator inactive, CtBP-E1A inh inactive, VP16 counter inconclusive, Six1-Eya2 blk inactive and RORgamma inh inconclusive.
Cc1c(Cc2ccccc2)c(=O)oc2cc(OCC(=O)N3CCC(C(N)=O)CC3)ccc12 was read as PKM2 activator inactive, CtBP-E1A inh inactive, VP16 counter inactive, Six1-Eya2 blk inactive and RORgamma inh inconclusive.
Cc1cc(C)n(-c2nc(C)nc(N)n2)n1 was read as PKM2 activator inactive, CtBP-E1A inh inactive, VP16 counter inactive, Six1-Eya2 blk inactive and RORgamma inh 14µM.
`c1ccc(Nc2nc(N3CCOCC3)nc(N3CCOCC3)n2)cc1` gave PKM2 activator inactive, CtBP-E1A inh inactive, VP16 counter inactive, Six1-Eya2 blk inactive and RORgamma inh inactive.
For Cc1cc(C(=O)Nc2ccc(Br)cc2)c2ccccc2n1 the results were PKM2 activator inactive, VP16 counter inactive, Six1-Eya2 blk inconclusive and RORgamma inh inactive.
`CCC(C)NC(=S)Nc1ccc(C(=O)OC)cc1` (stereo not drawn) gave PKM2 activator inactive, CtBP-E1A inh inactive, VP16 counter inconclusive, Six1-Eya2 blk inactive and RORgamma inh 7.1µM.
Cc1cc(-c2nnc(SCC(=O)Nc3nc(-c4ccccc4)cs3)o2)no1 was read as PKM2 activator inactive, CtBP-E1A inh inactive, VP16 counter inactive, Six1-Eya2 blk inactive and RORgamma inh 14µM.
CC(=O)c1c(N2CCN(c3cccc(Cl)c3)CC2)nc(=S)n(-c2ccccc2)c1C was read as PKM2 activator inactive, CtBP-E1A inh inactive, VP16 counter inconclusive, Six1-Eya2 blk inactive and RORgamma inh 20µM.
`COc1ccccc1C(=O)NCCC(=O)Nc1ncccc1C` gave PKM2 activator inactive, CtBP-E1A inh inactive, VP16 counter 8.9µM, Six1-Eya2 blk inactive and RORgamma inh 5.6µM.
Screening Nc1cccc2c1C(=O)N(C(=O)c1ccco1)C2=O returned PKM2 activator inactive, CtBP-E1A inh inactive, VP16 counter inactive, Six1-Eya2 blk inactive and RORgamma inh inactive.
`CCN(CC)S(=O)(=O)c1ccc(N2CCN(CCOc3ccc(OC)cc3)CC2)nc1` gave PKM2 activator inactive, CtBP-E1A inh inactive, VP16 counter inconclusive, Six1-Eya2 blk inactive and RORgamma inh inconclusive.
Screening Cc1nnc(SCCOc2ccccc2)s1 returned PKM2 activator inactive, CtBP-E1A inh inactive, VP16 counter inactive, Six1-Eya2 blk inactive and RORgamma inh inactive.
CCOc1ccc(NC(=O)CN(C)C(=O)c2ccccc2SCc2c(C)noc2C)cc1OCC was read as CtBP-E1A inh inactive and Six1-Eya2 blk inactive.
Cc1ccc(-c2nc3ccccc3o2)cc1NC(=O)Cc1cccs1 was read as PKM2 activator inactive, CtBP-E1A inh inactive, VP16 counter inactive, Six1-Eya2 blk inactive and RORgamma inh inactive.
For Cc1nc(SCCC(=O)O)c2cc(-c3ccccc3)sc2n1 the results were CtBP-E1A inh inactive, VP16 counter 0.5µM, Six1-Eya2 blk inactive and RORgamma inh 0.89µM.
c1ccn2cc(-c3ccc4c(c3)OCCO4)nc2c1 was read as PKM2 activator inactive, VP16 counter inconclusive, Six1-Eya2 blk inactive and RORgamma inh 3.55µM.
Cc1ccc(C(C)C)c(OCC(=O)NCC(c2cccs2)N2CCOCC2)c1 (stereo not drawn) was read as CtBP-E1A inh inactive and Six1-Eya2 blk inactive.
COc1ccc(OCc2nnc(SCC(=O)N(C)Cc3ccccc3)n2N)cc1 was read as PKM2 activator inactive, CtBP-E1A inh inactive, VP16 counter inactive, Six1-Eya2 blk inactive and RORgamma inh inactive.
